In PubChem BioAssay (EPA / NIEHS):
Records with an inconclusive call do not appear. Active and inactive are the calls of the source. How the source made its calls, unless noted: active means hit-call score of the fitted dose curve at least 0.9, where 1 is the maximum; inactive means score below 0.9.

Legend:
[1] = read-out: E-selectin (Homo sapiens) (UniProt P16581); assay: BSK_3C_Eselectin: BioMAP Diversity Plus: 3C Assay for Eselectin Biomarker Activity (AID 2283015); details: primary human endothelial cells (HUVEC); actives raise or lower the signal
In short: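 Primary human umbilical vein endothelial cells (3C system) were dosed with chemical and cell-surface E-selectin measured by ELISA 24 h later. Bidirectional curve fitting used DMSO as negative control and baseline.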

[2] = read-out: Interleukin-1 alpha (IL1a), IL1A (gene 3552); assay: BSK_BE3C_IL1a: BioMAP Diversity Plus: BE3C Assay for Interleukin-1 alpha (IL1a) Biomarker Activity (AID 2283016); details: primary human bronchial epithelial cells; actives raise or lower the signal
In short: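 Human primary bronchial epithelial cells (BE3C system) were dosed with compound and IL-1a measured by ELISA 24 h later. Activity was fitted bidirectionally against DMSO baseline; cytotoxicity was tracked in parallel cultures by SRB total-protein staining.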

[3] = read-out: Monocyte Chemoattractant Protein-1 (MCP1), CCL2 (gene 6347); assay: BSK_3C_MCP1: BioMAP Diversity Plus: 3C Assay for Monocyte Chemoattractant Protein-1 (MCP1) Biomarker Activity (AID 2283017); details: primary human endothelial cells (HUVEC); actives raise or lower the signal
In short: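 Primary human umbilical vein endothelial cells (3C system) were exposed to test chemical for 24 h, after which MCP-1 was quantified by ELISA. Activity was fitted bidirectionally against DMSO as negative control and baseline.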

[4] = read-out: Monocyte Chemoattractant Protein-1 (MCP1), CCL2 (gene 6347); assay: BSK_4H_MCP1: BioMAP Diversity Plus: 4H Assay for Monocyte Chemoattractant Protein-1 (MCP1) Biomarker Activity (AID 2283018); details: primary human endothelial cells (HUVEC); actives raise or lower the signal
In short: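 Human umbilical vein endothelial cells (4H system) dosed with chemical; MCP-1 measured by ELISA 24 h after dosing. Bidirectional curve fitting against DMSO negative control as baseline; parallel SRB total-protein staining tracks overt cytotoxicity.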

[5] = read-out: Human Leukocyte Antigen - DR isotype (HLADR), HLA-DRA (gene 3122); assay: BSK_3C_HLADR: BioMAP Diversity Plus: 3C Assay for Human Leukocyte Antigen - DR isotype (HLADR) Biomarker Activity (AID 2283019); details: primary human endothelial cells (HUVEC); actives raise or lower the signal
In short: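 Primary human umbilical vein endothelial cells (3C system) were dosed with compound and cell-surface HLA-DR was quantified by ELISA at 24 h. Activity was fitted bidirectionally against DMSO as negative control and baseline.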

[6] = read-out: Interleukin-8 (IL8), CXCL8 (gene 3576); assay: BSK_3C_IL8: BioMAP Diversity Plus: 3C Assay for Interleukin-8 (IL8) Biomarker Activity (AID 2283020); details: primary human endothelial cells (HUVEC); actives raise or lower the signal
In short: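 Primary human umbilical vein endothelial cells (3C system) were exposed to test chemical for 24 h, then IL-8 was quantified by ELISA. Responses were fitted bidirectionally against DMSO vehicle as baseline.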

[7] = read-out: Monokine induced gamma interferon (MIG), CXCL9 (gene 4283); assay: BSK_3C_MIG: BioMAP Diversity Plus: 3C Assay for Monokine induced gamma interferon (MIG) Biomarker Activity (AID 2283021); details: primary human endothelial cells (HUVEC); actives raise or lower the signal;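 on AC50: MIG protein level measured by immunoassay in the treated endothelial cultures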
In short: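 Primary human umbilical vein endothelial cells in the 3C system were exposed to chemical for 24 h, after which MIG was quantified by ELISA. Activity was fitted bidirectionally against DMSO as negative control and baseline.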

[8] = target: human Vitamin D Receptor (VDR), VDR (gene 7421) (UniProt P11473); assay: ATG_VDR_TRANS: Attagene TRANS-FACTORIAL HepG2 Assay for human Vitamin D Receptor (VDR) (AID 2283022; active means hit-call score of the fitted dose curve at least 0.9, where 1 is the maximum)
human Vitamin D Receptor (VDR), VDR (gene 7421), sequence (P11473 whole entry, looked up, the tested form may be a part): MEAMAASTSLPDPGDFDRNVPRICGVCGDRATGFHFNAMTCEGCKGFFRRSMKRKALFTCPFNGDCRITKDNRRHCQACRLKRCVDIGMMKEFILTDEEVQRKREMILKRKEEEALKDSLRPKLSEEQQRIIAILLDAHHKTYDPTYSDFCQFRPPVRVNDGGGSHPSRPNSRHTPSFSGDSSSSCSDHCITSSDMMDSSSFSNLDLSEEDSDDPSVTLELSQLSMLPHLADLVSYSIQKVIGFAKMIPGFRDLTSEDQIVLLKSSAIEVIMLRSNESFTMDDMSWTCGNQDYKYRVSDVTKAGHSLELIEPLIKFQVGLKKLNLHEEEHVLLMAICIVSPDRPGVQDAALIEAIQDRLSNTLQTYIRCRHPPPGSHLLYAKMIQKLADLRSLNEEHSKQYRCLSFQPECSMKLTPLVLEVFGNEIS
In short: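 HepG2 cells were transiently transfected with multiple GAL4-UAS reporter units, so signal reflects exogenous chimeric receptor-Gal4 activity. After 24 h compound exposure, reporter mRNA was measured by RT-PCR, fluorescent labelling and capillary electrophoresis, fitted for gain of signal versus DMSO.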

[9] = BSK_3C_SRB: Viability Assessment in the BioMAP Diversity Plus: 3C Assay (AID 2283023); details: primary human endothelial cells (HUVEC);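 further: fitted both ways against DMSO so a hit may be signal rise or drop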
In short: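 Primary human umbilical vein endothelial cells in the 3C system were read 24 h after compound dosing. Total protein was stained with 0.1% sulforhodamine B after 10% TCA fixation and read at 560 nm, with bidirectional fitting against DMSO as baseline.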

[10] = read-out: Matrix Metallopeptidase 1 (MMP1), MMP1 (gene 4312); assay: BSK_BE3C_MMP1: BioMAP Diversity Plus: BE3C Assay for Matrix Metallopeptidase 1 (MMP1) Biomarker Activity (AID 2283024); details: primary human bronchial epithelial cells; actives raise or lower the signal
In short: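 Primary human bronchial epithelial cells were dosed with test chemicals, and MMP1 levels were measured by ELISA 24 h later. Data were fitted bidirectionally against DMSO as the negative control and activity baseline.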

Measured: AC50

E-selectin (Homo sapiens), sequence (P16581 whole entry, looked up): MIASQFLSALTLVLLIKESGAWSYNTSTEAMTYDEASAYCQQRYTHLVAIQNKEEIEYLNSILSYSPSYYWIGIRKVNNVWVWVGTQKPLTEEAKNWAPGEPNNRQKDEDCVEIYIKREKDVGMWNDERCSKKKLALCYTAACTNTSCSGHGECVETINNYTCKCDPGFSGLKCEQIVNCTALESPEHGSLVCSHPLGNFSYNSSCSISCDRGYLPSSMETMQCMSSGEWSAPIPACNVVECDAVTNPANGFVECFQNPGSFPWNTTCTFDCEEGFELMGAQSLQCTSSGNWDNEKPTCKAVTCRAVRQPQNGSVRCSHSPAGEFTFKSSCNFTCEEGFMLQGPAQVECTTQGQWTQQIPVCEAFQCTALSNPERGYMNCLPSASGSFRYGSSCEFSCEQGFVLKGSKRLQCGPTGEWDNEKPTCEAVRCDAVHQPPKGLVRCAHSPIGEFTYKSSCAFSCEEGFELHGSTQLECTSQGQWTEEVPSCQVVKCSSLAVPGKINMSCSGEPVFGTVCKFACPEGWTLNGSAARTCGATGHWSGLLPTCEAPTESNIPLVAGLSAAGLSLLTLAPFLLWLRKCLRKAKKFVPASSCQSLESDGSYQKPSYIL

CC(C)=CC1C(C(=O)OCc2cccc(Oc3ccccc3)c2)C1(C)C (stereo not given)
active: [1] 2.62 µM | [4] 20 µM | [5] 20 µM | [9] 26.7 µM
inactive: all other assays above

CCOP(=O)(OCC)SCCSCC
not listed: [8]
inactive: all other assays above

Cc1ccccc1OP(=O)(Oc1ccccc1)Oc1ccccc1
inactive: [7] | [8]
active: [1] 20 µM | [2] 6.89 µM | [4] 20 µM | [5] 30.4 µM | [6] 20 µM | [9] 35.8 µM | [10] 6.66 µM

O=c1oc2ccccc2c(O)c1C(CC(O)c1ccc(-c2ccc(Br)cc2)cc1)c1ccccc1 (stereo not given)
active: [1] 19.1 µM | [2] 5.31 µM | [3] 10.5 µM | [4] 1.47 µM | [5] 8.28 µM | [7] 31.2 µM | [9] 10.7 µM | [10] 9.43 µM
inactive: [6]

CC(C)(C)c1cc([N+](=O)[O-])cc(C(C)(C)C)c1O
active: [1] 0.549 µM | [5] 0.016 µM | [9] 0.815 µM
not listed: [8]
inactive: all other assays above

CCCCN(CCCC)C(=S)[S-].CCCCN(CCCC)C(=S)[S-].[Ni+2]
not listed: [8]
inactive: all other assays above
